The values below come from PubChem BioAssay.

Assay [1] in a line: small molecules captured by biotinylated probe aFSTL3 – biochemical, small-molecule microarray, fluorescence 635/667, stem cell growth factor project, primary screen (AID 1064).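 Further: measures binding of the biotinylated anti-FSTL3 antibody to printed compounds.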 As to conditions: higher = more signal.
A short description of assay [2]: binders from COS7 lysate, DM2A8 probe, primary screen, torsin A project, cell lysate, small-molecule microarray, fluorescence 635/667 (AID 1065). As to conditions: higher = more signal, COS7 lysate expressing mutant human TOR1A.
A short description of assay [3]: small molecules captured by biotinylated probe aFGF2 – biochemical, small-molecule microarray, fluorescence 635/667, stem cell growth factor project, primary screen (AID 1067).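 Further: measures binding of biotinylated aFGF2 protein to printed compounds on slides; z-score merges feature fluorescence and signal-to-noise across triplicate slides.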 As to conditions: higher = more signal.
Assay [4] in a line: small molecules captured by biotinylated probe aFGF10 – biochemical, small-molecule microarray, fluorescence 635/667, stem cell growth factor project, primary screen (AID 1071).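 Further: score merges 667 nm spot intensity and signal to noise from triplicate slides.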 As to conditions: higher = more signal.
For assay [5], the target named is Neurogenic locus notch homolog protein 2 (Homo sapiens) (UniProt Q04721). Description: small molecules binding Notch2 protein – biochemical, small-molecule microarray, 635 nm fluorescence, stem cell growth factors, primary screen (AID 1073). To be noted: higher = more signal.
Assay [6] deals with Pro-neuregulin-1, membrane-bound isoform (Homo sapiens) (UniProt Q02297). In words: small molecules binding neuregulin-1 protein – biochemical, small-molecule microarray, fluorescence 635/667, psychiatric disease protein project, primary screen (AID 1075).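 Further: score combines 667 nm spot fluorescence with signal to noise.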 As to conditions: NRG1 binding, 635 nm fluorescence, higher = more signal.
Chain of Pro-neuregulin-1, membrane-bound isoform (Homo sapiens) (Q02297 whole entry, looked up, the tested form may be a part, canonical isoform): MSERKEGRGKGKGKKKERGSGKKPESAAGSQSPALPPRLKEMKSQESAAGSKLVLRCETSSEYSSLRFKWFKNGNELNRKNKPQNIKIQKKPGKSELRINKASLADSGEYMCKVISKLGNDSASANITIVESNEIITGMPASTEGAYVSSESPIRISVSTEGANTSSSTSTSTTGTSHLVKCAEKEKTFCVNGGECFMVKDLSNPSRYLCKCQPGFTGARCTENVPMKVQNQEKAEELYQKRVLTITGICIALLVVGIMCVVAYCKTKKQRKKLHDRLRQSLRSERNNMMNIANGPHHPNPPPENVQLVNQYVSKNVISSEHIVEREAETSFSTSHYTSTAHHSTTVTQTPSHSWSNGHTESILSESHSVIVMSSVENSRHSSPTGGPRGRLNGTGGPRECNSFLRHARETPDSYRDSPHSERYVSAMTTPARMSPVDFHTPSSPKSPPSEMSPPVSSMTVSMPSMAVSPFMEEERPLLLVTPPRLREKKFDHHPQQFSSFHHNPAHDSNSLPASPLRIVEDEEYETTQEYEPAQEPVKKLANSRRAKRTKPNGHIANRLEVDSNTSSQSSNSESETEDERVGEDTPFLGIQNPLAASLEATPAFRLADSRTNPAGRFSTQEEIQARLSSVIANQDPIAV
Assay [7] concerns Neuregulin-1 EGF-like domain. Description: small molecules binding NRG1 EGF domain – biochemical, small-molecule microarray, 635 nm fluorescence, primary screen (AID 1081).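 Further: binding of the protein to compounds printed on small-molecule microarray slides.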 To be noted: higher = more signal.
A short description of assay [8]: FRG1 expression reporter modulators in myotubes – cell-based, C2C12 myotubes, firefly/Renilla luciferase, luminescence, FRG1 inhibition for FSHD, primary screen (AID 1084). As to conditions: FRG1 promoter luciferase, higher = more signal, called active from +8 up or from −8 down.
Assay [9] can be described thus: small molecules captured by biotinylated probe aFST – biochemical, small-molecule microarray, fluorescence 635/667, stem cell growth factor project, primary screen (AID 1086).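 Further: score merges 667 nm fluorescence with signal-to-noise of each printed compound spot.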 As to conditions: higher = more signal.
Assay [10] can be described thus: binders of probe aHhip on microarray, primary screen, stem cell growth factor project, biochemical, small-molecule microarray, fluorescence 635/667 (AID 1087).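 Further: score merges spot fluorescence at 667nm with spot signal to noise ratio.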 To be noted: higher = more signal.
The subject of assay [11] is PRMT1 (protein arginine N-methyltransferase 1). Description: small molecules binding arginine methyltransferase PRMT1 – biochemical, small-molecule microarray, 635 nm fluorescence, primary screen (AID 1088).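 Further: binding of Prmt1 protein to compounds spotted on small-molecule microarray slides.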 As to conditions: higher = more signal.
The nature of assay [12]: growth effects on S. cerevisiae YJM789 – YJM789 clinical isolate, OD600, 24 h, basal, primary screen (AID 1089).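 Further: growth of clinical yeast isolate S. cerevisiae YJM 789 seeded 1000 cells per well; test concentration not given here.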 As to conditions: higher = more signal, called active from +8 up or from −8 down.
Assay [13] in a line: S. pombe growth modifiers, basal conditions – strain 972, OD600, 24 h, no modulator, primary screen (AID 1090).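 Further: basal condition with compound alone and no growth modifier present; test concentration not given here.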 As to conditions: S. pombe 972 growth, higher = more signal, called active from +8 up or from −8 down.
The nature of assay [14]: budding yeast growth modifiers under rapamycin – strain BY4716, OD600, 96 h, primary screen (AID 1091). Further: test concentration not given here. As to conditions: S. cerevisiae BY4716 + rapamycin, higher = more signal, called active from +8 up or from −8 down.
For assay [15], the target named is Torsin-1A-interacting protein 2 (Homo sapiens) (UniProt Q8NFQ8). In words: small molecules binding lysate-expressed LULL1 – cell lysate, human LULL1 lysate, 635/667 nm fluorescence, primary screen (AID 1092).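 Further: probe is lysate of COS7 cells overexpressing human LULL1; score merges per-feature 667 nm fluorescence with signal-to-noise.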 To be noted: small-molecule microarray, hLULL1 lysate binding, 635 nm fluorescence; higher = more signal.
Chain of Torsin-1A-interacting protein 2 (Homo sapiens) (Q8NFQ8 whole entry, looked up): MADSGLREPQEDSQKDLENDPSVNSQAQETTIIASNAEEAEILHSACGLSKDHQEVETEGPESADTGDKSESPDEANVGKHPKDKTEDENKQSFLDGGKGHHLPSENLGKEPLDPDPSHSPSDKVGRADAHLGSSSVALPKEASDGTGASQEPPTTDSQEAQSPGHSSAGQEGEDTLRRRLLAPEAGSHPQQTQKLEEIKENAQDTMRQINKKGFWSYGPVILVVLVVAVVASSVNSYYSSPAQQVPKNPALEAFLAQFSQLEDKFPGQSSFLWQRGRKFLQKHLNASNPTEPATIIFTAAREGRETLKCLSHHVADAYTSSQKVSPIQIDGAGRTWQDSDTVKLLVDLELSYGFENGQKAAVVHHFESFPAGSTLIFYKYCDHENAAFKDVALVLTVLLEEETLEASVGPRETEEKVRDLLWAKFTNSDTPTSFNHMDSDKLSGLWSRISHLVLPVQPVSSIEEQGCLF
Assay [16] in a line: optical density change of DRC41 E. coli – strain DRC41, OD650, 24 h, E. coli filamentation project, primary screen (AID 1093).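 Further: MC1000 strain lacking acrAB efflux and sulA so SOS filamentation is blocked; test concentration not given here.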 As to conditions: E. coli DRC41 growth, higher = more signal, called active from +8 up or from −8 down.
The nature of assay [17]: probe aLefty2 binding to arrayed compounds – biochemical, biotinylated probe, 635/667 nm fluorescence, primary screen (AID 1094).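 Further: score merges spot fluorescence near 667 nm with spot signal-to-noise ratio.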 As to conditions: small-molecule microarray, higher = more signal.
The test system of assay [18] is Noggin (protein binding on small-molecule microarray). In words: small molecules binding Noggin protein – biochemical, 635/667 nm fluorescence, primary screen (AID 1095).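 Further: score merges 667 nm feature fluorescence with signal to noise over triplicate slides.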 To be noted: 635 nm fluorescence, higher = more signal.
Assay [19] has as its target Neurogenic locus notch homolog protein 3 (Homo sapiens) (UniProt Q9UM47). In words: small molecules binding NOTCH3 protein – biochemical, 635/667 nm fluorescence, primary screen (AID 1096). To be noted: small-molecule microarray, 635 nm fluorescence, higher = more signal.
The nature of assay [20]: probe aEGFR binding to arrayed compounds – biochemical, biotinylated probe, 635/667 nm fluorescence, primary screen (AID 1097).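 Further: probe is a biotinylated anti-EGFR antibody binding compounds printed on slides; score combines fluorescence near 667 nm and signal to noise of each spot.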 As to conditions: small-molecule microarray, higher = more signal.

Calls of active or inactive are those of the source.

Chain of Neurogenic locus notch homolog protein 3 (Homo sapiens) (Q9UM47 whole entry, looked up): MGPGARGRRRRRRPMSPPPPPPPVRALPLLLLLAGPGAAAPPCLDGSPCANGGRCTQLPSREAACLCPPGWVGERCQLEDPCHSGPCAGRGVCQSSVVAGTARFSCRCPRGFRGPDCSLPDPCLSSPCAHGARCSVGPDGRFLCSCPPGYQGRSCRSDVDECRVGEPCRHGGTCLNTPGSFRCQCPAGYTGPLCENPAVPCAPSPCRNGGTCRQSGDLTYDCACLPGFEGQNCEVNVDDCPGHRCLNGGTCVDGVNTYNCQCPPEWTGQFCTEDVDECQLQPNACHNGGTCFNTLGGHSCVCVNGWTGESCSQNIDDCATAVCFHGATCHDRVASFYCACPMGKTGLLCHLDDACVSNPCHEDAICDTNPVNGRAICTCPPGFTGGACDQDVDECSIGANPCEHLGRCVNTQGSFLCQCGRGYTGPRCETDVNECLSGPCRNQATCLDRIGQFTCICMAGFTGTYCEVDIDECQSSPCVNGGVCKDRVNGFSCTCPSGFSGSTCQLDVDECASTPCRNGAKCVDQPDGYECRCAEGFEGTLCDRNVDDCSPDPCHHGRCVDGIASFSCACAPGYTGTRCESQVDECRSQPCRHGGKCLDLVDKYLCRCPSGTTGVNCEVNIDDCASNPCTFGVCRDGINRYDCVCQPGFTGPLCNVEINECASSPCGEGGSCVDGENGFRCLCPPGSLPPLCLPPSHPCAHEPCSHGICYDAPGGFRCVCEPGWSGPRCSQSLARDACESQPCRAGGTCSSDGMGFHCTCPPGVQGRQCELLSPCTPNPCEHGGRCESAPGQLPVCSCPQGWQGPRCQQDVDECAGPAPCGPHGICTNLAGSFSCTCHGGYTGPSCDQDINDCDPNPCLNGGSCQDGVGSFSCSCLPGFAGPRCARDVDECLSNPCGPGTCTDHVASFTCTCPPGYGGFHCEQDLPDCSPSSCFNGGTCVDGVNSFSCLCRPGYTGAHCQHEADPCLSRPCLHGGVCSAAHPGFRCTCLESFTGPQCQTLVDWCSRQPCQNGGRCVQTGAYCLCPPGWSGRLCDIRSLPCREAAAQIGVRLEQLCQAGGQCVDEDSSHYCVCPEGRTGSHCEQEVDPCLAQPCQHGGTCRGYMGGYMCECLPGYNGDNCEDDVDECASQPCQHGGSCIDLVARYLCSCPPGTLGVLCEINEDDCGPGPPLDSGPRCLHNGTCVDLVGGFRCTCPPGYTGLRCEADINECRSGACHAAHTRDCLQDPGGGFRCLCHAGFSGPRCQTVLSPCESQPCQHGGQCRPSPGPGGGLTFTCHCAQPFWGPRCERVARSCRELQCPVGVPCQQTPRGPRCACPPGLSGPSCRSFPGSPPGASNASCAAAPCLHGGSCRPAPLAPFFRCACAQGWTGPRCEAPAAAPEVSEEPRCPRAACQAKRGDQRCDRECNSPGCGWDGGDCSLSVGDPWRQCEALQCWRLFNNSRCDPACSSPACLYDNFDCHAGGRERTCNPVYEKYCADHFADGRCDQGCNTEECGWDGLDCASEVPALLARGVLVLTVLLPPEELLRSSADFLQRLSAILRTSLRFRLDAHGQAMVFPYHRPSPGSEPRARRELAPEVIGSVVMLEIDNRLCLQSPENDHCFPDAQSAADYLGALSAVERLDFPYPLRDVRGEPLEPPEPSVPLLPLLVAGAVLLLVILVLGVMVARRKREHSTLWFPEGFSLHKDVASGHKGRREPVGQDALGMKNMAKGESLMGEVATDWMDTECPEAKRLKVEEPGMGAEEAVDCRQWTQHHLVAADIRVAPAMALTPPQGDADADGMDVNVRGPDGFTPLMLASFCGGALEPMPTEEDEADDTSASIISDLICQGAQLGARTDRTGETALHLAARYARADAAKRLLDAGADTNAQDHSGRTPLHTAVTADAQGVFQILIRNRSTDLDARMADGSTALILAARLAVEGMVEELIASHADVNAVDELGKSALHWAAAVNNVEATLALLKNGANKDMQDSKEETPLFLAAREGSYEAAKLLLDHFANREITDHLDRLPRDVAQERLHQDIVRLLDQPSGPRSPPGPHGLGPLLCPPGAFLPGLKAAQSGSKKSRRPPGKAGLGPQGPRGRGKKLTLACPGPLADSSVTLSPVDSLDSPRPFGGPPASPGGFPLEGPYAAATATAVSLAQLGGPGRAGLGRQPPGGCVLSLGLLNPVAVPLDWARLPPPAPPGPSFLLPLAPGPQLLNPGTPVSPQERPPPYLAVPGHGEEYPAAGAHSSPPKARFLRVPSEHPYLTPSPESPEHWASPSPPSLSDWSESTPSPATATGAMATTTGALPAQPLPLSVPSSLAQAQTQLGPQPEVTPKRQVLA

For the compound `CC(C)C(=C=CC[C@@H](O)c1ccc(OCCO)cc1)CCO`, the composite z-score in [1] is -0.226; in assay [2], -0.0605; in assay [3], -0.128; in assay [4], 0.127; in [5], -0.0765; in [6], 0.346. The composite z-score in assay [7] is 0.402; in [9] it was -0.315; in assay [10] it was 0.0505; in [11], 0.693; in assay [15] it was -0.0081; in assay [17], -0.225. Moreover, the figures for the composite z-score in assay [18], in assay [19] and in [20] were 0.96, 0.271 and -0.146, respectively. The z-score in [8] is 0.0636 (inactive); in assay [12] it was -1.21 (inactive); in [13] it was -1.32 (inactive); in [14] it was -1.4 (inactive); in assay [16] it was 1.23 (inactive).
On to `Cc1ccc(S[C@]2(C(=O)NCCCN(C)C)CC(=O)N(Cc3ccccc3Cl)[C@@H]2c2ccc(CO)cc2I)cc1`, for which the composite z-score in assay [1] was 1.23; in assay [2] it was -0.42; in assay [3], -0.0996; in assay [4], -0.855; in assay [5] it was -1.17; in [6], 1.07. In addition, the composite z-score in assay [7] is 0.801; in [9], 0.141; in assay [10] it was -0.0346; in [11], -0.338; in assay [15], 0.605; in assay [17], 0.258. Also, the figures for the composite z-score in assay [18], in assay [19] and in [20] were -0.845, -1.22 and -0.209, respectively. Also, the z-score in [8] was -1.4 (inactive); in [12], 0.641 (inactive); in assay [13] it was -2.52 (inactive); in assay [14], 1.43 (inactive); in assay [16] it was 0.562 (inactive).
`COCCOC(=O)N1C(=O)[C@@]2(c3cc(C#CCC(C(=O)OC)C(=O)OC)ccc31)[C@H](C(N)=O)[C@H]1C(=O)O[C@H](c3ccccc3)[C@H](c3ccccc3)N1[C@@H]2c1ccc(OCCO)cc1`: the composite z-score in assay [1] is -0.231; in assay [2] it was 0.787; in assay [3] it was 0.0001; in assay [4] it was 0.906; in assay [5], 1.34; in assay [6], 1.19. The composite z-score in assay [7] is 1.23; in assay [9] it was 0.111; in assay [10] it was -0.249; in [11] it was 1.53; in [15], 2.77; in assay [17] it was 0.0139. The results for the composite z-score in assay [18], in assay [19] and in assay [20] were 0.813, 1.08 and -0.0245, respectively. For the same compound, the z-score was 0.789 (inactive) in [8]; 2.23 (inactive) in [12]; 2.01 (inactive) in assay [13]; 6.44 (inactive) in [14]; -0.55 (inactive) in assay [16].
As to `CC1CC/C=C\[C@H]2OC34C=CCN(CCN5CCOCC5)C(=O)[C@H]3N(CCCCCCO)C(=O)[C@@H]4C2C(=O)O1` (stereo not given in full), the composite z-score was -0.0847 in [1]; -0.686 in assay [2]; -0.129 in [3]; -0.445 in [4]; -0.894 in [5]; -0.539 in assay [6]. Moreover, the composite z-score was 1.44 in [7]; -0.493 in assay [9]; -0.171 in assay [10]; -0.592 in assay [11]; 0.318 in assay [15]; -0.192 in assay [17]. The composite z-score in assay [18] is -0.403; in assay [19], -0.218; in assay [20], -0.278. In addition, the z-score was 0.647 (inactive) in assay [8]; 0.0356 (inactive) in assay [12]; -0.573 (inactive) in assay [13]; 0.132 (inactive) in assay [14]; -0.263 (inactive) in assay [16].
As for `COc1ccccc1CN1C(=O)c2ccccc2[C@](Cc2ccccc2I)(C(=O)NCCCN(C)C)[C@@H]1c1ccc(CO)cc1`, the composite z-score in assay [1] was -0.967; in [2], -0.501; in assay [3], -0.116; in assay [4] it was 0.483; in assay [5] it was 0.452; in assay [6], 0.683. Besides, the composite z-score in assay [7] was 1.19; in assay [9] it was -0.0929; in [10] it was -0.37; in [11], 1.4; in [15] it was 3.04; in assay [17] it was -0.305. Besides, the values for the composite z-score in [18], in assay [19] and in [20] were 0.134, 0.591 and -0.355, respectively. Besides, the z-score was -3.16 (inactive) in assay [8]; 0.404 (inactive) in assay [12]; -20.1 (active) in [13]; -2.96 (inactive) in assay [14]; -5.17 (inactive) in assay [16].
For the compound `O=C1C2C=CC(C(O)c3cccc(O)c3)N(Nc3ccccc3F)C2C(=O)N1c1ccccc1` (stereo not given), the composite z-score in [1] is 0.0355; in assay [2] it was 0.74; in [3], -0.0005; in assay [4] it was -0.0284; in assay [5], 0.0745; in assay [6] it was 0.445. Besides, the composite z-score in assay [7] is 0.218; in assay [9] it was 0.725; in assay [10] it was -0.437; in [11], 0.788; in assay [15], 1.88; in assay [17] it was -0.192. Moreover, the composite z-score was -0.171 in assay [18], 0.552 in assay [19] and -0.13 in assay [20]. The z-score was 2.18 (inactive) in assay [8]; -25 (active) in assay [12]; -8.06 (active) in assay [13]; -1.5 (inactive) in assay [14]; 1.94 (inactive) in [16].
Turning to `CN(C)CCCC[C@@H]1NC(=O)[C@H]2C[C@@H](C(=O)O)[C@@H](c3cccc(OCCO)c3)N2C1=O`, the composite z-score in assay [1] is 0.794; in assay [2], 1.13; in assay [3], -0.0238; in assay [4], 0.105; in [5], 0.146; in assay [6], 0.212. Besides, the composite z-score amounted to 1.44 in assay [7]; 0.547 in assay [9]; 0.0374 in [10]; 1.4 in assay [11]; 2.1 in assay [15]; 0.495 in assay [17]. The composite z-score in assay [18] is 1.19; in [19] it was 0.87; in [20], 0.169. Also, the z-score was 6.56 (inactive) in assay [8]; -0.733 (inactive) in assay [12]; -1.36 (inactive) in [13]; 0.102 (inactive) in assay [14]; 0.579 (inactive) in [16].
With `Cc1ccc(S[C@]2(C(=O)NCC(F)(F)F)CC(=O)N(C3CCCCC3)[C@@H]2c2ccc(CO)cc2)cc1`, the composite z-score in [1] is 0.169; in [2], 0.148; in assay [3], -0.129; in assay [4], 0.116; in [5], -0.426; in [6], 1.66. Further, the composite z-score in assay [7] was 0.631; in assay [9], 0.387; in [10], -0.271; in [11] it was 1.28; in assay [15] it was 2.9; in [17] it was 0.0078. In addition, the composite z-score in assay [18] is -0.461; in assay [19] it was -0.107; in assay [20] it was -0.194. Further, the z-score was -2.21 (inactive) in assay [8]; 0.565 (inactive) in assay [12]; -0.211 (inactive) in assay [13]; -0.0121 (inactive) in [14]; 0.471 (inactive) in assay [16].
For the compound `COCCOC(=O)N1C(=O)[C@@]2(c3cc(C#CCC(C(=O)OC)C(=O)OC)ccc31)[C@H](c1ccc(OCCO)cc1)N1[C@H](c3ccccc3)[C@H](c3ccccc3)OC(=O)[C@H]1[C@@H]2C(=O)N1CCCCCCC1`, the composite z-score was found to be 3.74 in [1]; 1.64 in assay [2]; 0.671 in assay [3]; 0.304 in [4]; 1.37 in [5]; 0.812 in [6]. Also, the composite z-score in assay [7] was determined as 1.3; in assay [9], 3.32; in assay [10], 3.43; in [11], 1.56; in [15], 3.6; in assay [17], 1.68. Moreover, the composite z-score in assay [18] amounted to 1.43; in [19], 1.06; in assay [20] it was 1.03. For the same compound, the z-score in [8] is 0.562 (inactive); in assay [12], 1.9 (inactive); in assay [13], 0.911 (inactive); in assay [14] it was 3.67 (inactive); in assay [16], 1.43 (inactive).
